Only some compounds are listed: those with a hit (about 7.3% of all), similar ones and a draw of the others.
ELG1 genotoxic: induces genotoxicity in HEK293T cells with luciferase-tagged ELG1; HEK293T ELG1-luciferase reporter, luminescence, 16 h; 330,000 tested, 1.3% active; Potency, µM (highest dose often 46 µM), actives largely listed as activators; further: nearly all actives have a fitted effect of over 60% in size
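Cells (2,000/well) expressing the ELG1-luciferase fusion are dosed by pin tool and kept 16 hr at 37 °C, 5% CO2. Signal comes from ONE-Glo luciferase reagent after 30 min at room temperature.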
NPC1 promoter act: NPC1 promoter activation; Huh7 NPC1 promoter luciferase reporter, 24 h; Potency, µM (titrated, usually from 9.22 µM), usual class: activators; 320,000 tested, 2.4% active; AID 485313; further: nearly all actives have a fitted effect of over 60% in size
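In 1536-well qHTS, Huh7 cells harboring an NPC1 promoter–luciferase construct received compound for 24 h; activation was quantified by luminescence following luciferase reagent addition.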
SMN2 splice up: SMN2 splice variant enhancement; HEK293 SMN2-luciferase splicing reporter, luminescence, 30-36 h; Potency, µM (series often up to 46.1 µM), actives largely listed as activators; 210,000 tested, 2.8% active; further: nearly all actives have a fitted effect of over 55% in size
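qHTS luciferase splicing reporter: luminescence rises when SMN2 exon 7 is included in transfected HEK293 cells. Compound exposure lasted 30-36 h at 37C, with 4.5 mM final sodium butyrate as control, followed by a ONE-Glo read.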
Rab9 prom act: activators of Rab9 promoter. Huh7 Rab9 promoter-luciferase reporter, luminescence, 24 h. Potency, µM (series often up to 9.22 µM), most hits filed as activators. 320,000 tested, 2.8% active. AID 485297; further: nearly all actives have a fitted effect of over 60% in size
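Using Huh7 cells stably transfected with Rab9 promoter–luciferase, compounds were incubated 24 h at 37 °C, 5% CO2; luciferase luminescence was read 10 min after reagent addition.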
p53 reactivator: mutant p53 re-activation in reporter cells. H1299 p53-A138V BP100-luciferase reporter, luminescence, 24 h. Potency, µM (top dose mostly 92.2 µM), actives largely listed as activators. 320,000 tested, 0.063% active. AID 504706; further: nearly all actives have a fitted effect of over 45% in size
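p53-null H1299 cells stably carrying temperature-sensitive p53-A138V and a BP100-luciferase reporter were pinned with compounds (4-point, 1:5 series) and held 24 hrs at 37 deg C. Luminescence was read 10 min after detection reagent.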
FLuc modulator: inhibits or activates purified firefly luciferase, miR-21 counter-screen; purified FLuc, Km substrates, luminescence inhibition; Potency, µM (highest dose often 57.5 µM), hits mostly inhibitors; 360,000 tested, 6.9% active; AID 588342; further: nearly all actives have a fitted effect of over 55% in size
Target sequence (P08659 whole entry, looked up): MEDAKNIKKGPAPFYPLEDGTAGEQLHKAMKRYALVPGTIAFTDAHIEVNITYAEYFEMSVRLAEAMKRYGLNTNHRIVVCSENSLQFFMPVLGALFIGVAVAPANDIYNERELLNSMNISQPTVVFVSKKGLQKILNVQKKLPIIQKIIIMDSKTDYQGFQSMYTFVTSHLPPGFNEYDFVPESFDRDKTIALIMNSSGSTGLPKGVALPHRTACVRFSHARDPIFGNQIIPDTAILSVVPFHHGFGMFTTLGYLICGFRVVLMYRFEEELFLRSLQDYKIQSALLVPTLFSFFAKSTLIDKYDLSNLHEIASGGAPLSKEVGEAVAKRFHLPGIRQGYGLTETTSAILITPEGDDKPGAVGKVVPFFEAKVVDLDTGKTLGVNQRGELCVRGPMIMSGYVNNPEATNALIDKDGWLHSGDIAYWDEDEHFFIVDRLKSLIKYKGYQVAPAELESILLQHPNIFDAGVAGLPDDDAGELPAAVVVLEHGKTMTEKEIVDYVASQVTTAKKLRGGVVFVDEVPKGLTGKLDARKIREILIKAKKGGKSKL
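Purified P. pyralis luciferase, 10 nM final, with Km-level 10 uM D-luciferin and 10 uM ATP in 50 mM Tris acetate pH 7.5, 10 mM Mg acetate, 0.01% Tween-20, 0.05% BSA; 6-point qHTS titration about 60 µM downward; luminescence read.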
Large screens that a line does not name were inactive. The call rests on the fitted dose curve; in most records, active means well fitted curve in the direction sought with a large enough effect; inconclusive means small, poorly fitted or top-dose-only effect, or another doubt; inactive means no such curve, though single readings can be large; an effect the other way counts as inactive or inconclusive.

CCOP(=O)(c1ccc(N(C)C)cc1)C(O)c1ccc(OC)cc1 (stereo unspecified)	none (no result: SMN2 splice up)
COc1cccc(C2CC(=O)Nc3cc4c(cc32)OCCO4)c1OC(C)C (stereo unspecified)	none
CCOC(=O)C1CSC(Cc2ccc(OCc3ccc([N+](=O)[O-])cc3)cc2)N1 (stereo unspecified)	SMN2 splice up 12.6µM (no result: ELG1 genotoxic, NPC1 promoter act, Rab9 prom act, p53 reactivator, FLuc modulator)
CCOC(=O)C1CCC(CN(Cc2cccc(Br)c2)S(=O)(=O)c2ccc(Cl)cc2)CC1 (stereo unspecified)	none (no result: ELG1 genotoxic, NPC1 promoter act, SMN2 splice up, Rab9 prom act, p53 reactivator)
Cc1ccc(-c2nnc3c4ccccc4c(C)nn23)cc1NC(=O)c1ccccc1	none (no result: ELG1 genotoxic, NPC1 promoter act, Rab9 prom act, p53 reactivator)
CC(C)CNC(=O)C1CCN(Cc2ccc(OCc3ccccc3)cc2)CC1	SMN2 splice up inconclusive, Rab9 prom act inconclusive, p53 reactivator inconclusive, FLuc modulator 17µM
CCOc1ccccc1CNC(=O)c1ccc(N2Cc3ccccc3Oc3ncccc32)s1	none (no result: ELG1 genotoxic, NPC1 promoter act, SMN2 splice up, Rab9 prom act, p53 reactivator)
Cc1cnc(NC(=O)c2ccc(OCC3CCCO3)cc2)s1 (stereo unspecified)	ELG1 genotoxic inconclusive, NPC1 promoter act 0.501µM, SMN2 splice up 2.24µM, Rab9 prom act 0.126µM, FLuc modulator 0.757µM
COC(=O)c1sccc1-c1ccc(C(N)=O)o1	none
Cc1ccc(C23CC4CC(CC(CC(=O)N5CCOCC5)(C4)C2)C3)cc1	none
Fc1ccc(-c2nc(-c3cccs3)no2)cc1	ELG1 genotoxic inconclusive, NPC1 promoter act 2µM, Rab9 prom act 1.8µM, FLuc modulator 1.3µM (no result: SMN2 splice up)
CC(C)CN1CC2(CCN(C(=O)c3cccc(F)c3)CC2)C1	none (no result: ELG1 genotoxic, NPC1 promoter act, Rab9 prom act, p53 reactivator, FLuc modulator)
NC(=O)c1ccsc1NC(=O)c1coc2ccccc2c1=O	ELG1 genotoxic 7.3µM, NPC1 promoter act inconclusive, SMN2 splice up 11µM, Rab9 prom act 2µM, p53 reactivator inconclusive, FLuc modulator 2.4µM
CCOC(=O)c1scc(-c2ccc(C)cc2)c1S(=O)(=O)Nc1cc(Cl)ccc1OC	none (no result: ELG1 genotoxic, NPC1 promoter act, SMN2 splice up, Rab9 prom act, p53 reactivator)
O=C(N/N=C\c1ccc(Cl)s1)c1cccs1	Rab9 prom act inconclusive, FLuc modulator 17µM
Cc1ccc(C(=O)CNc2ccccc2C)cc1	ELG1 genotoxic inconclusive, p53 reactivator inconclusive, FLuc modulator 6.01µM
O=C(COc1ccc(Cl)cc1Cl)N/N=C/c1ccc[nH]1	FLuc modulator 13.5µM (no result: SMN2 splice up)
CC1(OC(=O)C2CCCC2)C(=O)C=C2C=C(c3ccsc3)N(c3ccc(CO)cc3)C=C2C1=O (stereo unspecified)	none (no result: ELG1 genotoxic, NPC1 promoter act, Rab9 prom act, p53 reactivator, FLuc modulator)
Cc1ccc(C(=O)CNc2ccc(C)cc2C)cc1	FLuc modulator 13.5µM (no result: SMN2 splice up)
Cc1ccc(OCC(=O)Nc2ccc3c(c2)OCO3)c([N+](=O)[O-])n1	ELG1 genotoxic inconclusive, NPC1 promoter act inconclusive, SMN2 splice up 20µM, Rab9 prom act inconclusive, p53 reactivator inconclusive, FLuc modulator 6.01µM
CCc1ccc(C2N3CC4(C)CN2CC(c2ccccc2)(C3)C4=O)cc1 (stereo unspecified)	none (no result: ELG1 genotoxic, NPC1 promoter act, Rab9 prom act, p53 reactivator)
O=C(COc1ccc(F)cc1Cl)NC1CCCCCC1	ELG1 genotoxic inconclusive, NPC1 promoter act 3.98µM, Rab9 prom act 2.24µM, p53 reactivator inconclusive, FLuc modulator 8.49µM (no result: SMN2 splice up)
CCOC(=O)c1c(C)[nH]c(C(=O)COC(=O)C2(C)CC2(Cl)Cl)c1C (stereo unspecified)	ELG1 genotoxic inconclusive, NPC1 promoter act inconclusive, Rab9 prom act 3.2µM, FLuc modulator 13µM
CC(C)C[C@@H](CC(=O)N[C@@H](CCC(=O)O)CC(=O)O)NC(=O)[C@@H]1CNCC[C@H]1NC(=O)C[C@@H](NC(=O)C[C@H](CO)NC(=O)[C@@H]1CCCC[C@H]1N)C(C)C	none (no result: ELG1 genotoxic, NPC1 promoter act, Rab9 prom act, p53 reactivator, FLuc modulator)
Cc1ccc2nc(C(F)C(F)(F)F)[nH]c2c1 (stereo unspecified)	FLuc modulator 19µM (no result: SMN2 splice up)
Cc1ccc(NC(=S)c2ccccc2)cc1	ELG1 genotoxic inconclusive, NPC1 promoter act inconclusive, Rab9 prom act 2.5µM, p53 reactivator inconclusive, FLuc modulator 4.8µM
CC1CCN(C(=O)/C=C/c2ccc(C(C)(C)C)cc2)CC1	ELG1 genotoxic inconclusive, p53 reactivator inconclusive, FLuc modulator 15.1µM
CCOC(=O)c1nn(-c2ccc(C)c(C)c2)cc1O	ELG1 genotoxic 6.5µM, NPC1 promoter act inconclusive, p53 reactivator inconclusive, FLuc modulator 4.3µM
CN(C(=O)C1CCCO1)c1nnc(-c2ccccn2)s1 (stereo unspecified)	ELG1 genotoxic inconclusive, p53 reactivator inconclusive, FLuc modulator 15.1µM
COc1cccc(NC(=O)COC(=O)c2ccccc2F)c1	FLuc modulator 12µM
COC(=O)c1cc(NC(=O)c2cc3sccc3n2Cc2ccc(Cl)cc2)cc(C(=O)OC)c1	none (no result: ELG1 genotoxic, NPC1 promoter act, Rab9 prom act, p53 reactivator)
CN=C1S/C(=C\c2ccc(OCC(=O)OC)c(OC)c2)C(=O)N1C	FLuc modulator 16.9µM (no result: SMN2 splice up, p53 reactivator)
Cc1ccc2oc(=O)c(-c3nc4ccc(C)cc4[nH]3)cc2c1	none (no result: ELG1 genotoxic, NPC1 promoter act, SMN2 splice up, Rab9 prom act, p53 reactivator)
COc1cccc(/C=C(\C#N)C(=O)Nc2ccc(NC(C)=O)cc2)c1OC	none (no result: ELG1 genotoxic, NPC1 promoter act, SMN2 splice up, Rab9 prom act, p53 reactivator)
Cc1oc(/N=C/c2ccc(Cl)cc2)c(C#N)c1C	FLuc modulator 11µM
Cc1ccc(NC(=O)c2ccc(OCC3CCCO3)cc2)nc1 (stereo unspecified)	ELG1 genotoxic inconclusive, NPC1 promoter act 1.78µM, Rab9 prom act 1µM, FLuc modulator 4.78µM (no result: SMN2 splice up)

Screening results (PubChem)
